Measured values published in PubChem BioAssay (NCI).
About 83,000 compounds went through this panel and 20% of them were active in at least one assay; those are over-represented in the sample as a whole.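 Activity criterion: percent growth below 10, measured after cells in 96-well plates were exposed to a single compound concentration for 48 hours.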 A number with no mark means an inactive call. Calls of active or inactive are those of the source.

Experiments:
Assay in all cases: NCI-60 one-dose screen, 48 h (100 = growth as untreated, 0 = no growth, -100 = all killed)
Settings in all cases: 10 µM unless noted
[1] = tested on: HCT-15 colon
[2] = tested on: HT29 colon
[3] = tested on: SNB-75 CNS
[4] = tested on: SNB-19 CNS
[5] = tested on: U251 CNS
[6] = tested on: PC-3 prostate
[7] = tested on: SK-MEL-5 melanoma
[8] = tested on: LOX IMVI melanoma
[9] = tested on: SK-MEL-28 melanoma
[10] = tested on: SK-MEL-2 melanoma
[11] = tested on: EKVX NSCLC
[12] = tested on: SN12C renal
[13] = tested on: UO-31 renal
[14] = tested on: TK-10 renal
[15] = tested on: ACHN renal
[16] = tested on: CAKI-1 renal
[17] = tested on: A498 renal
[18] = tested on: CCRF-CEM leukemia
[19] = tested on: MOLT-4 leukemia
[20] = tested on: UACC-62 melanoma

Row | Compound | growth [1] | growth [2] | growth [3] | growth [4] | growth [5] | growth [6] | growth [7] | growth [8] | growth [9] | growth [10] | growth [11] | growth [12] | growth [13] | growth [14] | growth [15] | growth [16] | growth [17] | growth [18] | growth [19] | growth [20]
1 | CCCn1c(=S)sc2c(Cl)nc(C)nc21 | 12.7% | 84% | 8.62% (active) | 93.5% | 79% | 100% | 108% | -78.5% (active) | 102% | 1.85% (active) | 106% | 113% | 103% | 137% | 83.1% | 63.8% | 98.5% | 72% | 116% | 
2 | COc1cc(/C=C\c2cc(OC)c(OC)c(OC)c2)cc(N/C=C\C(=O)c2c[nH]c3ccccc23)c1OC | -39% (active) | -77.7% (active) | 34% | 54.1% | 58.7% | 37.3% | 54.2% | -73.3% (active) | -90% (active) | 46.7% |  | 70.8% | -93% (active) | -43.4% (active) | -100% (active) |  | 39.3% | -57.3% (active) | -29% (active) | 
3 | Cc1ccc2nc(-c3c(CCCO)noc3N)[nH]c(=O)c2c1 | 105% | 113% | 82.2% | 113% | 99.6% | 96% | 99.6% | 100% | 112% | 105% | 101% | 111% | 47% | 95.5% | 113% | 97.1% | 104% | 88.5% | 83.7% | 
4 | COc1cc(-c2n[nH]nc2-c2ccc3c(c2)OCCO3)cc(OC)c1OC | 6.81% (active) | -12.7% (active) | 25.4% | 42.6% | -27.3% (active) | 16.5% | -39.5% (active) | 15.2% | 38.9% | 26.6% |  | 31% | 27.1% | 52.4% | 12.3% | 18.4% | -14.6% (active) | 5.78% (active) | 5.49% (active) | 
5 | CCN1C(=O)N(CC)C2C1NN=c1s/c(=C\c3ccccn3)c(=O)n12 (configuration not stated) | 33.5% | 6.69% (active) | -24.4% (active) | 34.1% | 28.3% | 24.4% | 5.18% (active) | 42.6% | 57.3% | 39.9% | 61.7% | 40.7% | 43.8% | 51.2% | 43.4% | 30.2% |  |  | 42.5% | 
6 | C[N+](C)(C)c1ccc(CC2c3ccccc3-c3ccccc32)cc1 | 98.1% | 65.9% | -3.78% (active) | 23.2% | 19.3% | 56.1% | 77.1% | 86.3% | 81.3% | 81.5% | 71.2% | 21.3% | 90.9% | 93.3% | 99.9% | 86.8% | 70.5% | 69.9% | 76.4% | 
7 | CCOC(=O)C(Cc1ccccc1)n1c(O)c(C=Nc2ccc(C(=O)OCCN(CC)CC)cc2)sc1=O (configuration not stated) | 89.4% | 62.4% | 99.7% | 95.3% | 96.3% | 72.8% | 88.7% |  | 93.1% | 90.7% |  | 92.1% | 84.7% | 112% | 104% | 97.4% |  | 68.2% | 69.3% | 
8 | CCN(CC)P(=O)(N(CC)CC)N(CCCSC/C=C(\C)CC/C=C(\C)CCC=C(C)C)CCCN1CCN(C)CC1 | 93.2% | 98.9% | 93% | 92.8% | 101% | 95.5% |  |  | 107% | 118% |  | 92.9% | 92.8% |  | 119% | 89.9% | 77.2% | 87.2% | 93.1% | 94.2%
9 | COc1ccc(-c2nc3sccn3c2-c2ccnc(NCCNS(=O)(=O)c3ccc(C(F)(F)F)cc3)n2)cc1 | 9.19% (active) | 14.5% | 29.5% | 34.2% | 15.4% | 9.86% (active) |  |  | 13.9% | -27.8% (active) |  | 17.3% | 19% | 30.2% | 3.82% (active) | 17% |  | 9.58% (active) | 0.208% (active) | 0.0074% (active)
10 | Cc1sc(N=Nc2ccc(N(C)C)cc2)[n+]([O-])c1C | 100% | 103% | 82.5% | 99.5% | 99% | 95.2% |  |  | 102% | 114% |  | 96.7% | 82.4% | 104% | 104% | 110% | 88.1% | 104% | 103% | 99.2%
11 | CCCCCCOc1ccc(C2(Cl)c3ccccc3N(C)c3ccccc32)cc1 | 44.7% | 35.1% | 63.3% | 47.1% | -8.78% (active) | 21.8% |  | -33.8% (active) | 24.5% | 42.3% | 58.5% | 52.4% | 67.8% | 76.7% | 61% | 61.7% | 86.6% | 89.2% | 74% | 38.1%
12 | COc1c(NC[C@H]2OC(O)[C@H](O)[C@@H](O)[C@@H]2O)c(=O)c1=O (some centres not stated) | 107% | 118% | 70.9% | 109% | 95.4% | 92.7% |  | 95.5% | 107% | 121% |  | 101% | 86.7% | 97% | 105% |  | 73% | 81.2% | 102% | 96.6%
13 | CC(C)(C)OC(=O)N1C/C(=C\c2cccs2)C(=O)/C(=C/c2cccs2)C1 | 85.1% | 86.4% | 78.9% | 94.5% | 83.7% | 74.7% |  | 90.9% | 106% | 95.6% | 99.5% | 93.6% | 71.4% | 110% | 97.2% | 67.2% | 81.9% | 51.7% | 69.4% | 
14 | CC(=O)Nc1ccc(S(=O)(=O)NC(CCC(=O)Nc2ccc(Cl)cc2)C(=O)O)cc1 (configuration not stated) | 98.9% | 106% | 69.2% | 100% | 90.6% | 97.5% |  | 81.1% | 94.4% | 107% |  | 102% | 62.1% | 95.8% | 75.7% | 83% | 58.3% | 88% | 110% | 67.5%
15 | Cc1nn(-c2ccc(Cl)cc2)c(=O)n1CCOc1ccccc1Cl | 110% | 95.9% | 70.6% | 115% | 101% | 88.5% |  | 90.1% | 96.6% | 126% |  | 93.6% | 94.9% | 108% | 78.9% | 85.7% | 103% | 86.4% | 97.2% | 101%
16 | CCOC(=O)[C@H](CSSc1ncnc2cc[nH]c12)NC(=O)[C@@H](C)c1ccc2cc(OC)ccc2c1 | 19.6% | 15.7% | 50.1% | 91.8% | 35.6% | 36.3% |  | 10.3% | 69.2% | 23% |  | 29.8% | 13.4% | 13.8% | 24.9% | 16% | 49.9% | 12.7% |  | 7.27% (active)
17 | COc1cc(NC(=O)CSc2nc3ccc(C)cc3c(=O)n2-c2ccccc2)cc(OC)c1OC | 81.1% | 109% | 57.4% | 88% | 93.9% | 82% |  | 75.9% | 83.7% | 86.5% |  | 92.8% | 51% | 104% | 90.2% | 88.4% | 62.7% | 83.9% | 59.2% | 77.5%
18 | CCN1C(=O)N(CC)C2Nn3c(s/c(=C4\C(=O)N(C5CCCC5)c5ccccc54)c3=O)=NC21 (configuration not stated) | 51.2% | 21.3% | 8.34% (active) | 79.2% | 58.9% | 46.5% |  | 64.5% | 73.4% | 75.9% | 59.7% | 70.6% | 51.7% | 88.1% | 59.2% | 32.6% | 30.8% |  | 84.4% | 61.9%
